Several values for one entry are separate records, joined by “and”; a condition that tells them apart may be missing. Equal values may be shown once. Where a name gives a salt, the structure may show the parent alone.
Tests used:
Experiment in all cases: cell viability relative to vehicle control; higher = less cytotoxic
Conditions in all cases: 10 µM
K562 = test system: K562
Method in brief: (§1)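 CRISPR-edited mutant clones and isogenic wild-type clones from four leukaemia lines were screened against Selleck bioactive, kinase and epigenetic probe libraries, with identity-inconsistent compounds excluded. Each compound was acoustically dispensed at a single 10 µM dose into 384-well plates holding 2000 cells in 50 µL medium per well. After 48 h the supernatant was removed and CellTiter-Glo luminescence was read. Viability was expressed as percent of the on-plate vehicle control and analysed in Genedata Screener.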

MARIMO = test system: MARIMO
Method in brief: as §1

MOLM14 = test system: MOLM14
Method in brief: as §1

OCI-AML2 = test system: OCI-AML2
Method in brief: as §1

SMILES | cell viability (K562; SRSF2 genotype: SRSF2 P95H/wt) | cell viability (K562; SRSF2 genotype: SRSF2 wt/wt) | cell viability (MARIMO; SRSF2 genotype: SRSF2 P95H/wt) | cell viability (MARIMO; SRSF2 genotype: SRSF2 wt/wt) | cell viability (MOLM14; SRSF2 genotype: SRSF2 P95H/wt) | cell viability (MOLM14; SRSF2 genotype: SRSF2 wt/wt) | cell viability (OCI-AML2; SRSF2 genotype: P95H/wt) | cell viability (OCI-AML2; SRSF2 genotype: wt/wt)
C#C[C@]1(O)CC[C@H]2[C@@H]3CCC4=CCCC[C@@H]4[C@H]3C(=C)C[C@@]21CC [Desogestrel] | 77.9% and 78.3% | 78.7% | 75.4% | 81.7% | 71.4% | 79.9% | 61% | 63%
O=c1[nH]c(=O)n([C@H]2C[C@H](O)[C@@H](CO)O2)cc1F [Floxuridine] | 54.2% and 46.3% | 30.1% | 86.5% | 96.5% | 48% | 14.9% | 30.9% | 48.8%
CC(C)CCNC(=O)[C@H](CC(C)C)NC(=O)[C@H]1O[C@@H]1C(=O)O [Loxistatin Acid (E-64C)] | 107% and 106% | 100% | 102% | 104% | 101% | 104% | 106% | 105%
CSc1ccc(C(=O)/C=C/c2cc(C)c(OC(C)(C)C(=O)O)c(C)c2)cc1 [Elafibranor] | 91.2% and 99.2% | 88.1% | 91.3% | 91% | 34.2% | 30% | 61.7% | 57%
CS(=O)(=O)c1cccc(C[C@H](NC(=O)c2c(Cl)cc3c(c2Cl)CCN(C(=O)c2ccc4ccoc4c2)C3)C(=O)O)c1 [Lifitegrast] | 96.8% and 97% | 90.3% | 90.5% | 102% | 93.7% | 96.6% | 92.2% | 94.9%
COc1cc2c(N3CCN(C(=O)Nc4ccc(OC(C)C)cc4)CC3)ncnc2cc1OCCCN1CCCCC1 [Tandutinib (MLN518)] | 86.7% and 96.2% | 83.2% | 83.7% | 100% | 17.1% | 14.4% | 34.3% | 43.5%
O=c1cc(N2CCOCC2)oc2c(-c3cccc4c3sc3ccccc34)cccc12 | 89.7% and 97.5% | 88.3% | 93% | 87.3% | 60.5% | 51.9% | 52.5% | 66.4%
OC[C@H]1O[C@@](CO)(O[C@H]2O[C@H](CO)[C@@H](O)[C@H](O)[C@H]2O)[C@@H](O[C@H]2O[C@H](CO)[C@@H](O)[C@H](O)[C@H]2O)[C@@H]1O [Melezitose] | 107% and 99.6% | 104% | 99% | 111% | 102% | 104% | 96.3% | 114%
CCC(C)(C)c1ccc(CC(C)CN2C[C@@H](C)O[C@@H](C)C2)cc1 (stereo partly drawn) [Amorolfine Hydrochloride] | 79.9% and 81.9% | 99.7% | 66.2% | 71.5% | 81.8% | 81.4% | 49.3% | 71.5%
Cc1ccc([N+](=O)[O-])cc1S(=O)(=O)N(C)/N=C/c1cnc2ccc(Br)cn12 | 28.6% and 22.3% | 21% | 7.47% | 3.68% | 0.68% | 0.5% | 1.7% | 17.4%
C=CCS[S+]([O-])CC=C (stereo not drawn) [Allicin] | 92.6% and 104% | 91.8% | 96% | 84.9% | 99.8% | 99.8% | 89.2% | 105%
CN(C)c1cccc(-c2c3c(=O)n(-c4ccccc4Cl)[nH]c3cc(=O)n2C)c1 | 100% and 98.2% | 101% | 109% | 126% | 104% | 99.7% | 101% | 114%
CC(C)N(CC[C@H](c1ccccc1)c1cc(CO)ccc1O)C(C)C | 89.7% and 94% | 98.4% | 88.3% | 90.7% | 93.3% | 97.9% | 93.5% | 90.9%
Nc1ncnc2n[nH]c(Nc3ccc(F)cc3)c12 | 86.7% and 96.4% | 82.6% | 70% | 67.5% | 69.2% | 71.8% | 65.5% | 63.8%
CCCCC(C=O)NC(=O)C(CC(C)C)NC(=O)C(CC(C)C)NC(C)=O (stereo not drawn) | 1.41% and 2.62% | 1.86% | 1.3% | 1.7% | 0.23% | 0.15% | 0.23% | 1.17%
COc1ccc2c(Oc3ccc(NC(=O)c4c(C)n(CC(C)(C)O)n(-c5ccccc5)c4=O)nc3)ccnc2c1 | 46% and 69.9% | 50% | 84.8% | 97.3% | 11% | 10.7% | 27.8% | 35.9%
C=CC(=O)Nc1cc(Nc2nccc(-c3cn(C)c4ccccc34)n2)c(OC)cc1N(C)CCN(C)C | 1.58% and 2.37% | 3.2% | 1.11% | 1.36% | 0.38% | 0.44% | 0.32% | 0.41%
OCCOCCN1CCN(C(c2ccccc2)c2ccc(Cl)cc2)CC1 (stereo not drawn) [Hydroxyzine pamoate] | 88.7% and 98% | 100% | 79.8% | 91.8% | 79.9% | 96.4% | 87.9% | 94.6%
O=C1C(=C(O)C=Cc2ccc(O)cc2)C(O)=C([C@@H]2O[C@H](CO)[C@@H](O)[C@H](O)[C@H]2O)C(=O)C1(O)[C@@H]1O[C@H](CO)[C@@H](O)[C@H](O)[C@H]1O (stereo partly drawn) [Hydroxy safflor yellow A] | 90% and 88% | 84.7% | 90.1% | 97.3% | 85.4% | 87.7% | 89.7% | 104%
NC(N)=N/N=C/c1c(Cl)cccc1Cl [Guanabenz (WY-8678) Acetate] | 81.4% and 86.5% | 84% | 83.3% | 83.3% | 84.1% | 86.5% | 89.6% | 88.1%
CC(ONC(=O)c1cc(C(F)(F)F)cc(C(F)(F)F)c1)C(=O)Nc1ccc(Cl)cc1 (stereo not drawn) | 78.9% and 81% | 78.8% | 95.5% | 102% | 88.7% | 93.2% | 82% | 90.7%

SMILES | cell viability (K562; SRSF2 genotype: SRSF2 P95H/wt) | cell viability (K562; SRSF2 genotype: SRSF2 wt/wt) | cell viability (MARIMO; SRSF2 genotype: SRSF2 P95H/wt) | cell viability (MARIMO; SRSF2 genotype: SRSF2 wt/wt) | cell viability (MOLM14; SRSF2 genotype: SRSF2 P95H/wt) | cell viability (MOLM14; SRSF2 genotype: SRSF2 wt/wt) | cell viability (OCI-AML2; SRSF2 genotype: P95H/wt) | cell viability (OCI-AML2; SRSF2 genotype: wt/wt)
CCOC(=O)[C@H](CCc1ccccc1)N[C@@H](C)C(=O)N1CCC[C@H]1C(=O)O [Enalapril maleate (Vasotec)] | 106% and 100% | 106% | 99.6% | 111% | 112% | 103% | 94.2% | 97.8%
N#Cc1ccc(Oc2ccc3c(c2)COB3O)cc1 [Crisaborole (AN2728)] | 93.3% and 84% | 90.8% | 73.8% | 72.9% | 68.2% | 77.7% | 90% | 79.3%
CNCC[C@H](Oc1cccc2ccccc12)c1cccs1 [Duloxetine HCl (Cymbalta)] | 45.7% and 60.1% | 54.7% | 55% | 61.4% | 55.9% | 70.9% | 46.2% | 53.5%
COc1ccc(-c2nc(-c3cc(C(F)(F)F)cc(C(F)(F)F)c3)n(Cc3ccc(C(N)=O)cc3)c2-c2ccc(OC)cc2)cc1 [Apoptozole] | 80.8% and 87.7% | 80.8% | 89.9% | 88.9% | 88.5% | 90.3% | 69.4% | 84.9%
CNC(=O)c1ccccc1Sc1ccc2c(/C=C/c3ccccn3)n[nH]c2c1 [Axitinib] | 8.75% and 13.3% | 14% | 57% | 65.2% | 29.5% | 15.3% | 36.9% | 34%
COc1cc2nc(N3CCN(C(=O)c4ccco4)CC3)nc(N)c2cc1OC [Prazosin HCl] | 99.9% and 102% | 102% | 96.8% | 103% | 101% | 97% | 102% | 95.6%
CC(=O)O[C@H](CC=C(C)C)C1=CC(=O)c2c(O)ccc(O)c2C1=O [Acetylshikonin] | 4.63% and 1.27% | 1.38% | 0.73% | 0.66% | 0.73% | 0.53% | 0.72% | 0.59%
COC(=O)N[C@H](C(=O)N1CCC[C@H]1c1ncc(-c2ccc(-c3ccc(-c4cnc([C@@H]5CCCN5C(=O)[C@@H](NC(=O)OC)C(C)C)[nH]4)cc3)cc2)[nH]1)C(C)C [Daclatasvir Digydrochloride] | 79.2% and 78.8% | 75.9% | 62.1% | 73.5% | 67.7% | 77.9% | 78.2% | 74%
CCCCCCCCCCCC(=O)O [Lauric Acid] | 91.8% and 82.9% | 85.7% | 89.8% | 101% | 92.6% | 92.1% | 94.9% | 96.1%
CO[C@H]1C[C@H](O[C@H]2[C@H](C)O[C@@H](O[C@@H]3/C(C)=C/C[C@@H]4C[C@@H](C[C@]5(C=C[C@H](C)[C@@H](C6CCCCC6)O5)O4)OC(=O)[C@@H]4C=C(C)[C@@H](O)[C@H]5OC/C(=C\C=C\[C@@H]3C)[C@]54O)C[C@@H]2OC)O[C@@H](C)[C@@H]1O [Doramectin] | 33% and 39.8% | 37.1% | 36.8% | 29.4% | 24.6% | 29.9% | 15.3% | 17.3%
COc1cc(/C=C/c2ccc(O)c(O)c2)cc(OC)c1 [3'-Hydroxypterostilbene] | 74% and 61.4% | 67.4% | 29.2% | 39.9% | 21.3% | 10.6% | 44.4% | 44.7%
Nc1ccc(S(=O)(=O)Nc2ncccn2)cc1 [Sodium sulfadiazine] | 98.3% and 99.1% | 102% | 106% | 97.4% | 98.1% | 102% | 109% | 96.8%
COc1cc2c(cc1O)[C@@H](Cc1ccc(O)c(Oc3ccc(C[C@@H]4c5cc(OC)c(OC)cc5CCN4C)cc3)c1)N(C)CC2 [Daurisoline] | 30.5% and 37.4% | 15.9% | 3.28% | 9.42% | 1.06% | 0.83% | 1.65% | 1.01%
O=C(Nc1ccccc1)Nc1ccc(-c2ccc(C(=O)[C@@H]3CCC[C@H]3C(=O)O)cc2)cc1 | 96.9% and 97.6% | 98.8% | 106% | 106% | 102% | 103% | 103% | 109%
CC1(C)CC[C@]2(C(=O)O[C@@H]3O[C@H](CO[C@@H]4O[C@H](CO)[C@@H](O)[C@H](O)[C@H]4O)[C@@H](O)[C@H](O)[C@H]3O)CC[C@]3(C)C(=CC[C@@H]4[C@@]5(C)CC[C@H](O[C@@H]6OC[C@H](O)[C@H](O)[C@H]6O)[C@@](C)(CO)[C@@H]5CC[C@]43C)[C@@H]2C1 [Akebia saponin D] | 107% and 101% | 103% | 105% | 113% | 103% | 108% | 96.4% | 106%
CNC(=O)c1ccc(C)c(-n2c(C)cc(OCc3ccc(F)cc3F)c(Br)c2=O)c1 | 74% and 77.8% | 82.4% | 65.6% | 58.4% | 69.8% | 78.8% | 72.8% | 72.2%
CC(C)c1nc(N(C)S(C)(=O)=O)nc(-c2ccc(F)cc2)c1/C=C/[C@@H](O)C[C@@H](O)CC(=O)O [Rosuvastatin Calcium] | 103% and 107% | 101% | 94.8% | 96.5% | 112% | 105% | 105% | 102%
N#Cc1cccc(-c2c[nH]c3ncnc(N4CCOCC4)c23)c1 | 102% and 106% | 102% | 81.9% | 92.8% | 96.8% | 103% | 109% | 106%
O=C(O)c1ccc(O)c2ncccc12 | 99.2% and 102% | 97.3% | 107% | 108% | 98.9% | 102% | 108% | 102%
COc1cc(C2Oc3ccc(C4Oc5cc(O)cc(O)c5C(=O)C4O)cc3OC2CO)ccc1O (stereo not drawn) [Isosilybin] | 92.6% and 89.8% | 85.4% | 99% | 106% | 104% | 98.9% | 96.8% | 95.3%
